From PubChem BioAssay (Tox21)
Records with an inconclusive call do not appear. Calls of active or inactive are those of the source. Unless noted, calls follow the shape of the dose curve; as a rule, active = well fitted curve in the direction sought with a large enough effect in the repeat runs; inconclusive = weak or mixed curves; inactive = no such curve, though single readings can be large; an effect the other way counts as inactive or inconclusive.

Legend:
[1] = qHTS assay to identify small molecule agonists of the vitamin D receptor (VDR) signaling pathway - cell viability counter screen (AID 743224); also: series mostly up to about 63 µM; % is scaled to controls: 0 for no effect and ±100 for the full control effect; nearly all actives have a fitted effect of over 50% in size
Procedure, shortened: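 Cells: VDR-bla, 2,000/well, settled 4 h. Treatment: compounds in DMSO, 16 h, 37C/5% CO2. Readout: CellTiter-Glo luminescence after 30 min RT.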

[2] = qHTS assay to identify small molecule antagonists of the vitamin D receptor (VDR) signaling pathway - cell viability counter screen (AID 743225); also: % is scaled to controls: 0 for no effect and ±100 for the full control effect; nearly all actives have a fitted effect of over 50% in size
Procedure, shortened: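 VDR-bla HEK 293T cells, 4 h pre-incubation at 37C, then compound plus 1-alpha,25-dihydroxyvitamin D3 (3 nM final) for 16 h. After the beta-lactamase FRET read, CellTiter-Glo was added to the same wells; luminescence after 30 min at room temperature.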

[3] = qHTS assay to identify small molecule agonists of the NFkB signaling pathway (AID 1159509; active = well fitted curve in the direction sought with a large enough effect in the signal ratio in the repeat runs, not every such curve was filed as active; the % refers to the signal ratio; also: series mostly up to about 61 µM; % is scaled to controls: 0 for no effect and ±100 for the full control effect)
Procedure, shortened: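 Beta-lactamase reporter assay run in quantitative high-throughput format on an NF-kB-responsive ME-180 line, with 5 hr compound treatment and a FRET-based blue/green fluorescence readout.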

[4] = qHTS assay to identify small molecule agonists of the NFkB signaling pathway - cell viability counter screen (AID 1159515; calls by dose curve; also: series mostly up to about 61 µM; % is scaled to controls: 0 for no effect and ±100 for the full control effect; nearly all actives have a fitted effect of over 55% in size)
Procedure, shortened: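 Cells are seeded (2,000 NFkB-bla ME-180 per well), rested overnight, and dosed with DMSO-dissolved compounds for 5 hr at 37 C. Viability is then read by CellTiter-Glo luminescence after 30 min at room temperature.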

[5] = qHTS assay to identify small molecule agonists of the endoplasmic reticulum stress response signaling pathway (AID 1159516; active = well fitted activation curve with a large enough effect in the signal ratio in the repeat runs, not every such curve was filed as active; the % refers to the signal ratio; also: % is scaled to controls: 0 for no effect and ±100 for the full control effect)
Procedure, shortened: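 Cells are seeded at 1,500 per well and incubated overnight. Compounds in DMSO are added for 5 hr at 37 C, then beta-lactamase FRET substrate for 2 hr at room temperature, and fluorescence at 460 and 530 nm is measured.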

[6] = qHTS assay to identify small molecule agonists of the endoplasmic reticulum stress response signaling pathway - cell viability counter screen (AID 1159517; calls by dose curve;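 also: HeLa cells carrying an ER stress response element beta-lactamase reporter; series mostly up to about 61 µM; % is scaled to controls: 0 for no effect and ±100 for the full control effect; nearly all actives have a fitted effect of over 50% in size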)
Procedure, shortened: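 Steps: seed 1,500 ESRE-bla HeLa cells per well; incubate overnight at 37 C, 5% CO2; add compounds in DMSO for 5 hr; run FRET substrate 2 hr RT; add CellTiter-Glo, wait 30 min, read luminescence.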

[7] = qHTS assay to identify small molecule antagonists of the retinoid-related orphan receptor gamma (ROR-gamma) signaling pathway - cell viability counter screen (AID 1159520); also: % is scaled to controls: 0 for no effect and ±100 for the full control effect; nearly all actives have a fitted effect of over 50% in size
Procedure, shortened: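 Tet-on ROR gamma CHO cells were given compounds for 2 hr, then doxycycline hyclate at 1 uM final, and incubated 16 hr at 37 C. Viability was measured as ATP content by CellTiter-Glo luminescence.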

[8] = qHTS assay to identify small molecule agonists of the AP-1 signaling pathway - cell viability counter screen (AID 1159525; calls by dose curve; also: nearly all actives have a fitted effect of over 55% in size)
Procedure, shortened: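 Same-well cytotoxicity counter screen of the Tox21 10K library in ME-180 cells. The readout is ATP-dependent luminescence after 5 h compound treatment. Data are normalised to DMSO and tetra n-octyl ammonium bromide controls.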

[9] = qHTS assay to identify small molecule agonists of the AP-1 signaling pathway (AID 1159526; calls by dose curve; also: % is scaled to controls: 0 for no effect and ±100 for the full control effect)
[10] = qHTS assay to identify small molecule agonists of the RXR signaling pathway - cell viability counter screen (AID 1159529)
Procedure, shortened: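 RXR-alpha-UAS-bla HEK 293T cells in medium with 2% charcoal-stripped FBS were preincubated 5 hr, then exposed to compounds for 16 hr at 37 C. Viability was read as CellTiter-Glo luminescence after 30 min at room temperature.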

[11] = qHTS assay to identify small molecule antagonists of the retinoid acid receptor (RAR) signaling pathway - cell viability counter screen (AID 1159551); also: % is scaled to controls: 0 for no effect and ±100 for the full control effect; nearly all actives have a fitted effect of over 35% in size
Procedure, shortened: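 Cells (C3RL4) are plated, incubated overnight, dosed with compound in DMSO, then given retinol at 1 uM final. After 6 h at 37 C, CellTiter-Glo is added and luminescence read following 30 min at room temperature.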

[12] = qHTS assay to identify small molecule antagonists of the retinoic acid receptor (RAR) signaling pathway (AID 1159552)
Procedure, shortened: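 RARE-luc C3RL4 cells; cpds + 1 uM (final) retinol, 6 hr, 37 C/5% CO2; luciferase reagent, 30 min RT, luminescence readout. Inhibitors of retinol-driven signal scored.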

[13] = qHTS assay to identify small molecule antagonists of the estrogen related receptor (ERR) signaling pathway - cell viability counter screen (AID 1224818); also: series mostly up to about 46 µM; % is scaled to controls: 0 for no effect and ±100 for the full control effect
Procedure, shortened: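 ERR cells, 2,000/well; 6 h settle at 37 C/5% CO2; compound pin transfer (DMSO); 17.5 h at 37 C; CellTiter-Fluor, 30 min, fluorescence read.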

[14] = qHTS assay to identify small molecule antagonists of the estrogen related receptor (ERR) signaling pathway (AID 1224819)
Procedure, shortened: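 qHTS in ERR cells, 2,000/well, 1536 format. Cpd (DMSO) added after 6 h settle, 18 h 37 C. One-Glo luminescence, 30 min RT.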

[15] = qHTS assay to identify small molecule agonists of the estrogen related receptor (ERR) signaling pathway (AID 1224820); also: % is scaled to controls: 0 for no effect and ±100 for the full control effect
Procedure, shortened: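 Following a 6 h settling period, 2,000 ERR cells per well receive DMSO-dissolved compounds by pin tool and incubate 18 h at 37 C; agonist activity is scored from One-Glo luminescence read 30 min post-addition.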

[16] = system: estrogen-related receptor alpha (ERRalpha) with PGC-1alpha coactivator, human; assay: qHTS assay to identify small molecule antagonists of the estrogen related receptor signaling pathway with the pleiotropic PPARgamma coactivator (PGC) (AID 1224821; calls by dose curve)
Procedure, shortened: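 Screening used NTP's PGC/ERR cells, dosed via pin tool with compound in DMSO alongside positive and negative controls. After 18 h at 37 C, One-Glo reagent sat 30 min at room temperature before luminescence detection.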

[17] = qHTS assay to identify small molecule antagonists of the estrogen related receptor signaling pathway with the pleiotropic PPARgamma coactivator (PGC) cell viability counter screen (AID 1224822)
Procedure, shortened: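 Multiplexed viability counter screen run in PGC/ERR cells treated with compounds for 17.5 h at 37 C; live-cell protease signal measured by CellTiter-Fluor fluorescence.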

[18] = biological target: Nuclear receptor ROR-gamma (Homo sapiens) (UniProt P51449); assay: qHTS assay to identify small molecule antagonists of the retinoid-related orphan receptor gamma (ROR-gamma) signaling pathway (AID 1159521)
Procedure, shortened: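 Tet-on RORγ CHO cells carrying a ROR response element–luciferase reporter were pretreated with compounds for 2 h, then induced with 1 uM (final) doxycycline hyclate for 16 h at 37 C. Antagonism was read as decreased ONE-Glo luminescence.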

[19] = biological target: Retinoic acid receptor RXR-alpha (Homo sapiens) (UniProt P19793); assay: qHTS assay to identify small molecule agonists of the RXR signaling pathway (AID 1159527; calls by dose curve; also: % is scaled to controls: 0 for no effect and ±100 for the full control effect; nearly all actives have a fitted effect of over 35% in size)
Procedure, shortened: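 GeneBLAzer RXR-alpha-UAS-bla HEK 293T cells in medium with 2% charcoal-stripped FBS, pre-incubated 5 hr at 37 C, then exposed to compounds 16 hr. Beta-lactamase reporter read by FRET substrate, 2 hr room temperature, 460/530 nm emission.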

[20] = qHTS assay to identify small molecule agonists of the retinoic acid receptor (RAR) signaling pathway (AID 1159553); also: potency is read from the fitted curve at half-maximal effect
Procedure, shortened: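 Seed C3RL4 reporter cells at 1,000 per well and incubate overnight at 37 C. Add compounds in DMSO, incubate 6 hr. Add luciferase reagent, wait 30 min at room temperature, read luminescence.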

Sequence of Retinoic acid receptor RXR-alpha (Homo sapiens) (P19793 whole entry, looked up): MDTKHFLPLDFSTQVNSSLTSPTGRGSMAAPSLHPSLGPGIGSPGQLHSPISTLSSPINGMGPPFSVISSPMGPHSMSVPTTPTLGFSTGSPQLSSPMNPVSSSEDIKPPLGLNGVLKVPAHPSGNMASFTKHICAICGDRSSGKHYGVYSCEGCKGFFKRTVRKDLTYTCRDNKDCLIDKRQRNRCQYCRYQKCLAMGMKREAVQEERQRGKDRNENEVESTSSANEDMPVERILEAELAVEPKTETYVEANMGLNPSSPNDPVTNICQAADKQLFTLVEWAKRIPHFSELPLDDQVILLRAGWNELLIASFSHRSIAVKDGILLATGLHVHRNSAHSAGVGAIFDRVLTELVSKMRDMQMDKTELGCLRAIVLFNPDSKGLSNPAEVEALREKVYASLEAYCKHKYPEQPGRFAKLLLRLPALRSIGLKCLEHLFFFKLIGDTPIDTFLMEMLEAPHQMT

O=C(O)c1cccnc1Nc1cccc(C(F)(F)F)c1
inactive: outcome [1] | outcome [2] | outcome [3] | outcome [4] | outcome [5] | outcome [6] | Potency [7] | outcome [8] | Potency [9] | Potency [10] | outcome [11] | outcome [12] | outcome [13] | Potency [14] | outcome [15] | outcome [16] | outcome [17]

Cc1ccc(Cl)c(OCC(O)CNC(C)(C)C)c1 (centres undefined)
inactive: outcome [2] | outcome [3] | outcome [4] | outcome [5] | outcome [6] | Potency [7] | Potency [18] | outcome [8] | outcome [19] | Potency [10] | outcome [11] | outcome [12] | Potency [20]

O=C(c1ccco1)N1CCNCC1
inactive: outcome [1] | outcome [2] | outcome [3] | outcome [4] | outcome [5] | outcome [6] | Potency [7] | Potency [18] | outcome [8] | outcome [19] | Potency [10] | outcome [11] | outcome [12] | Potency [20]

c1ccc(-c2ccc(-c3ccccc3)cc2)cc1
inactive: outcome [1] | outcome [3] | outcome [4] | outcome [5] | outcome [6] | activity, negative = cytotoxicity [7] 4.58% [at 19 µM] | viability change, negative = cytotoxic [8] 1.74% [at 15.8 µM] | activation [9] -13.1% [at 15.8 µM] | activity change, negative = cytotoxicity [10] 4.66% [at 15.8 µM] | activity change, negative = cytotoxicity [11] 4.6% [at 19 µM] | activity, negative = inhibition [12] 100% [at 19 µM]
active: Potency [20] 996 nM

O=C(O)CNc1ccccc1
inactive: outcome [1] | outcome [2] | outcome [3] | outcome [4] | outcome [5] | outcome [6] | Potency [7] | outcome [8] | Potency [9] | Potency [10] | outcome [11] | outcome [12]

Cc1c(Cl)cccc1[N+](=O)[O-]
inactive: outcome [1] | outcome [2] | outcome [3] | outcome [4] | outcome [5] | outcome [6] | Potency [7] | outcome [8] | Potency [9] | Potency [10] | outcome [11] | outcome [12] | Potency [20]

CC1=CC(=C(c2ccc(N)cc2)c2ccc(N)cc2)C=CC1=N
inactive: activity change, negative = cytotoxicity [1] -18.2% [at 5.95 µM] | activation [3] 0.0131% [at 6.95 µM] | activity, negative = cytotoxic [4] 11% [at 6.95 µM] | activation [5] -5.36% [at 6.95 µM] | activity change, negative = cytotoxicity [6] -9.14% [at 6.95 µM] | activity, negative = cytotoxicity [7] -12.6% [at 8.39 µM] | activity change, negative = inhibition [18] -15.2% [at 8.39 µM] | viability change, negative = cytotoxic [8] 23.5% [at 6.97 µM] | activation [9] -9.58% [at 6.97 µM] | activity, negative = inhibition [12] -2.67% [at 8.39 µM] | activation [20] -1.68% [at 8.36 µM]

COc1cc(C)c(Cc2cnc(N)nc2N)cc1OC
inactive: outcome [1] | outcome [2] | outcome [3] | outcome [4] | outcome [5] | outcome [6] | Potency [7] | outcome [8] | Potency [9] | Potency [10] | outcome [11] | outcome [12]

COc1ccc(/C=C/c2cc(OC)cc(=O)o2)cc1
inactive: outcome [1] | outcome [2] | outcome [3] | outcome [4] | outcome [5] | outcome [6] | Potency [7] | outcome [8] | Potency [9] | Potency [10] | outcome [11] | outcome [12]
active: Potency [20] 2790 nM

NCCOCCOCCN
inactive: outcome [1] | outcome [2] | outcome [3] | outcome [4] | outcome [5] | outcome [6] | Potency [7] | Potency [18] | outcome [8] | Potency [9] | outcome [11]

C[C@H](CN1CCCC1)C(=O)c1ccc(C(F)(F)F)cc1
inactive: outcome [1] | outcome [2] | outcome [3] | outcome [4] | outcome [5] | outcome [6] | Potency [7] | Potency [18] | outcome [8] | Potency [9] | outcome [12]

Cc1ccc(S(=O)(=O)NC(=O)NC2CCCC2)cc1
inactive: outcome [1] | outcome [2] | outcome [3] | outcome [4] | outcome [5] | outcome [6] | Potency [7] | Potency [18] | outcome [8] | outcome [19] | Potency [10] | outcome [11] | outcome [12] | Potency [20]

O=C1CCCN1CCO
inactive: outcome [1] | outcome [3] | outcome [4] | outcome [5] | outcome [6] | Potency [7] | Potency [18] | outcome [8] | Potency [9]

C[C@@H](O)[C@H]1C(=O)N2C(C(=O)O)=C(S[C@@H]3CN[C@H](CNS(N)(=O)=O)C3)[C@H](C)[C@H]12
inactive: outcome [3] | outcome [4] | outcome [5] | outcome [6] | Potency [7] | outcome [8] | Potency [9] | Potency [10]

O=C1C=CCCC1
inactive: outcome [2] | outcome [3] | outcome [4] | outcome [5] | outcome [6] | Potency [7] | outcome [8] | Potency [9] | Potency [10] | outcome [11] | outcome [12]

S=c1[nH][nH]c(=S)s1
inactive: outcome [1] | outcome [2] | outcome [3] | outcome [4] | outcome [5] | outcome [6] | Potency [7] | Potency [18] | outcome [8] | Potency [9] | Potency [10]

Cc1cc(N)n(-c2ccccc2)n1
inactive: outcome [1] | outcome [2] | outcome [3] | outcome [4] | outcome [5] | outcome [6] | Potency [7] | outcome [8] | Potency [9] | Potency [10] | outcome [11] | outcome [12]
